Laboratory results published in PubChem BioAssay (NCATS).
A number with no mark means an inactive call. Inconclusive results are not listed. Activity calls are given as the source filed them. Cut-off read from the data, not from the text of the source, unless noted: active = potency below about 10 µM; inactive = the rest.

Target: Lysosomal acid glucosylceramidase (Homo sapiens) (UniProt P04062)
Sequence (P04062 whole entry, looked up): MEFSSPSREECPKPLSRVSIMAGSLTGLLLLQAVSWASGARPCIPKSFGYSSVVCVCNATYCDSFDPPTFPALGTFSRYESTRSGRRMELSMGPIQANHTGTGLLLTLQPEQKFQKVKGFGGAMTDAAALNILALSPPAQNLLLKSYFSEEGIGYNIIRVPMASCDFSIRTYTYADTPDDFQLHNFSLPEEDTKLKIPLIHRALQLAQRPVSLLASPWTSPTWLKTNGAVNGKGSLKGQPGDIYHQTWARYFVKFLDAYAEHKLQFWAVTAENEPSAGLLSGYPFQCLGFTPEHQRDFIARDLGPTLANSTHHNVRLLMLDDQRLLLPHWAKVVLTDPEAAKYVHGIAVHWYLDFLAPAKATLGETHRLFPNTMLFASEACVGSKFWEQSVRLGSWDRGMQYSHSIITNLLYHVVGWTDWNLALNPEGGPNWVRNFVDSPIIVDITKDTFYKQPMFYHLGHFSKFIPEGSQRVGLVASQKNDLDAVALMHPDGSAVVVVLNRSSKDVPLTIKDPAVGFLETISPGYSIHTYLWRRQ
Experiment: Glucocerebrosidase-p2 (AID 348); note: potency is the fitted concentration of half-maximal effect
Details: purified GBA, blue fluorogenic substrate, 40 min
Method in brief: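 Compounds titrated from 0.6 nM upwards against 0.2 nM enzyme in pH 5.9 citric acid/KH2PO4, taurocholate, tween-20; blue fluorogenic substrate 80 uM, 40 min room temperature, stopped and read Ex 365/Em 440 for AC50.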
For `CN1CCCC[C@@H]1CCN1c2ccccc2Sc2ccc(S(C)=O)cc21` (stereo not given in full), the Potency was > 11.4 µM. In the case of `CN(Cc1ccco1)c1ccnc(-c2cccc(NS(C)(=O)=O)c2)n1`, the Potency is reported as > 11.4 µM. For `Cc1cccc(CNc2ncncc2-c2ccccc2C(F)(F)F)c1`, the Potency was > 11.4 µM. In the case of `COc1ccccc1-c1ccc2ncnc(N(C)C)c2c1`, the Potency is reported as > 11.4 µM. In the case of `COc1cccc(Nc2ncc3nc(C)c(=O)n(CCC#N)c3n2)c1`, the Potency is reported as > 11.4 µM. For `Cn1cccc1C(=O)N1CCC2(CC1)CN(Cc1cc(C(F)(F)F)cc(C(F)(F)F)c1)C2`, the Potency was > 11.4 µM. With `COc1ccc2[nH]cc(CCNc3ncnc4ccc(-c5ccc(C(=O)N(C)C)cc5)cc34)c2c1` the Potency was > 11.4 µM. In the case of `CN(C)Cc1ccccc1-c1ccc2ncnc(NCc3ccccc3)c2c1`, the Potency is reported as > 11.4 µM. For `Cc1cccc(CNc2cc(-c3ccc(C(=O)N(C)C)cc3)ncn2)c1`, the Potency was > 11.4 µM. With `COc1ccc2[nH]cc(CCNc3cc(-c4ccoc4)ncn3)c2c1` the Potency was > 11.4 µM. In the case of `Cc1cccc(CNc2ccnc(-c3ccc(C(=O)N(C)C)cc3)n2)c1`, the Potency is reported as > 11.4 µM. In the case of `CN(C)Cc1ccccc1-c1nc(N(C)Cc2ccco2)c2ccccc2n1`, the Potency is reported as > 11.4 µM. In the case of `Cc1cccc(CNc2nc(-c3ccoc3)nc3ccccc23)c1`, the Potency is reported as > 11.4 µM. For `CNc1nc(-c2ccccc2OC)nc2ccccc12`, the Potency was > 11.4 µM. In the case of `COc1ccccc1-c1cncnc1NCc1cccc(C)c1`, the Potency is reported as > 11.4 µM. For `CC(=O)N1CCC2(CC1)CCN(c1ccncc1)CC2`, the Potency was > 11.4 µM. With `Cc1nc2cnc(N(C)C)nc2n(Cc2cccs2)c1=O` the Potency was > 11.4 µM. With `c1ccc2c(Nc3ccncc3)nc(-c3ccoc3)nc2c1` the Potency was 7.37 µM (active). In the case of `COCC(=O)N1CCC2(CCN(Cc3ccncc3)CC2)CC1`, the Potency is reported as > 11.4 µM. With `CS(=O)(=O)Nc1cccc(-c2nc(N3CCOCC3)c3ccccc3n2)c1` the Potency was > 11.4 µM. For `Cc1cccc(CNc2nc(-c3cccc(NS(C)(=O)=O)c3)nc3ccccc23)c1`, the Potency was > 11.4 µM. In the case of `CNc1ncnc2ccc(-c3ccccc3OC)cc12`, the Potency is reported as > 11.4 µM. For `N#CCCn1c(=O)cnc2cnc(N3CCNCC3)nc21`, the Potency was > 11.4 µM. In the case of `CC(C)NC(=O)N1CCC2(CC1)CCN(C(=O)c1cnccn1)CC2`, the Potency is reported as > 11.4 µM. With `COc1ccc2[nH]cc(CCNc3ncnc4ccc(-c5ccccc5CN(C)C)cc34)c2c1` the Potency was > 11.4 µM. With `COCCNc1nc(-c2cccc(OC)c2)nc2ccccc12` the Potency was > 11.4 µM. For `CN(C)c1ccc(-c2cc(NCc3cccnc3)ncn2)cc1`, the Potency was > 11.4 µM. In the case of `COc1ccc2[nH]cc(CCNc3ncncc3-c3ccccc3CN(C)C)c2c1`, the Potency is reported as > 11.4 µM. With `Cc1ccccc1-c1nc(-n2ccnc2)c2ccccc2n1` the Potency was > 11.4 µM. For `COc1ccccc1CNc1ccnc(-c2ccccc2C(F)(F)F)n1`, the Potency was > 11.4 µM. For `COc1ccccc1-c1nc(NCc2cnc(C)cn2)c2ccccc2n1`, the Potency was > 11.4 µM. In the case of `COc1ncc2nc(-c3ccc(Cl)cc3)c(=O)n(-c3ccccc3)c2n1`, the Potency is reported as > 11.4 µM. With `COCCNc1ncnc2ccc(-c3ccccc3CN(C)C)cc12` the Potency was > 11.4 µM. For `COc1ccc(C(=O)N2CCC3(CCN(C(=O)Nc4cccc(F)c4)CC3)CC2)cc1`, the Potency was > 11.4 µM. For `Cc1cccc(CNc2ccnc(-c3ccccc3CN(C)C)n2)c1`, the Potency was 11.5 µM. For `CN1[C@@H]2CC[C@H]1CC(OC(=O)[C@@H](O)c1ccccc1)C2` (stereo not given in full), the Potency was > 11.4 µM.

Tested on: not listed separately
Experiment: AP1 Signaling Pathway (AID 357; active = well fitted curve in either direction with a large enough effect, not every such curve was filed as active;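 note: ME-180 reporter cells stimulated with EGF at its EC50 level; % is set by controls: 0 for no effect and ±100 for the full control effect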)
Details: ME-180 (cervical carcinoma) AP-1-bla reporter, EGF-induced, beta-lactamase ratio, 5 h; at 7.69 µM (top of the series) unless noted
Method in brief: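 AP-1-bla ME-180 cells, Opti-MEM + 0.5% dialyzed FBS, plated overnight 37 °C. Cpd titration + EC50 EGF, 5 h 37 °C. CCF4 2.5 h RT; ex 405, em 460/530 ratio → %activity, AC50.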
`CN(Cc1ccco1)c1ccnc(-c2cccc(NS(C)(=O)=O)c2)n1` gave an activity change, negative = inhibition of -9.76%. Work on `Cc1cccc(CNc2ncncc2-c2ccccc2C(F)(F)F)c1` yielded an activity change, negative = inhibition of -9.35%. In the case of `COc1ccccc1-c1ccc2ncnc(N(C)C)c2c1`, the activity change, negative = inhibition is reported as -19.5%. With `COc1cccc(Nc2ncc3nc(C)c(=O)n(CCC#N)c3n2)c1` the activity change, negative = inhibition was -18.4%. For `Cn1cccc1C(=O)N1CCC2(CC1)CN(Cc1cc(C(F)(F)F)cc(C(F)(F)F)c1)C2`, the activity change, negative = inhibition was -5.13%. Molecule `COc1ccc2[nH]cc(CCNc3ncnc4ccc(-c5ccc(C(=O)N(C)C)cc5)cc34)c2c1` has an activity change, negative = inhibition of -28%. Molecule `CN(C)Cc1ccccc1-c1ccc2ncnc(NCc3ccccc3)c2c1` has an activity change, negative = inhibition of -7.49%. For `Cc1cccc(CNc2cc(-c3ccc(C(=O)N(C)C)cc3)ncn2)c1`, the activity change, negative = inhibition was -7.22%. With `COc1ccc2[nH]cc(CCNc3cc(-c4ccoc4)ncn3)c2c1` the activity change, negative = inhibition was -5.94%. For `Cc1cccc(CNc2ccnc(-c3ccc(C(=O)N(C)C)cc3)n2)c1`, the activity change, negative = inhibition was -17.2%. `CN(C)Cc1ccccc1-c1nc(N(C)Cc2ccco2)c2ccccc2n1` gave an activity change, negative = inhibition of 9.21%. With `Cc1cccc(CNc2nc(-c3ccoc3)nc3ccccc23)c1` the activity change, negative = inhibition was -0.544%. `CNc1nc(-c2ccccc2OC)nc2ccccc12` showed an activity change, negative = inhibition of 7.61%. `COc1ccccc1-c1cncnc1NCc1cccc(C)c1` gave an activity change, negative = inhibition of -3.97%. `CC(=O)N1CCC2(CC1)CCN(c1ccncc1)CC2` showed an activity change, negative = inhibition of -3.43%. Molecule `Cc1nc2cnc(N(C)C)nc2n(Cc2cccs2)c1=O` has an activity change, negative = inhibition of -12%. `c1ccc2c(Nc3ccncc3)nc(-c3ccoc3)nc2c1` gave an activity change, negative = inhibition of -7.11%. `COCC(=O)N1CCC2(CCN(Cc3ccncc3)CC2)CC1` showed an activity change, negative = inhibition of 5.27%. `CS(=O)(=O)Nc1cccc(-c2nc(N3CCOCC3)c3ccccc3n2)c1` gave an activity change, negative = inhibition of -11.2%. For `Cc1cccc(CNc2nc(-c3cccc(NS(C)(=O)=O)c3)nc3ccccc23)c1`, the activity change, negative = inhibition was -27.3%. With `CNc1ncnc2ccc(-c3ccccc3OC)cc12` the activity change, negative = inhibition was 0.353%. For `N#CCCn1c(=O)cnc2cnc(N3CCNCC3)nc21`, the activity change, negative = inhibition was -10.6%. In the case of `CC(C)NC(=O)N1CCC2(CC1)CCN(C(=O)c1cnccn1)CC2`, the activity change, negative = inhibition is reported as -0.14%. Work on `COc1ccc2[nH]cc(CCNc3ncnc4ccc(-c5ccccc5CN(C)C)cc34)c2c1` yielded an activity change, negative = inhibition of -1.42%. Work on `COCCNc1nc(-c2cccc(OC)c2)nc2ccccc12` yielded an activity change, negative = inhibition of -3.79%. `CN(C)c1ccc(-c2cc(NCc3cccnc3)ncn2)cc1` showed an activity change, negative = inhibition of -9.72%. Work on `COc1ccc2[nH]cc(CCNc3ncncc3-c3ccccc3CN(C)C)c2c1` yielded an activity change, negative = inhibition of -7.44%. Work on `Cc1ccccc1-c1nc(-n2ccnc2)c2ccccc2n1` yielded an activity change, negative = inhibition of -12.3%. Molecule `COc1ccccc1CNc1ccnc(-c2ccccc2C(F)(F)F)n1` has an activity change, negative = inhibition of -18.3%. Work on `COc1ccccc1-c1nc(NCc2cnc(C)cn2)c2ccccc2n1` yielded an activity change, negative = inhibition of 4.95%. With `COc1ncc2nc(-c3ccc(Cl)cc3)c(=O)n(-c3ccccc3)c2n1` the activity change, negative = inhibition was -12.8%. For `COCCNc1ncnc2ccc(-c3ccccc3CN(C)C)cc12`, the activity change, negative = inhibition was -22.6%. For `COc1ccc(C(=O)N2CCC3(CCN(C(=O)Nc4cccc(F)c4)CC3)CC2)cc1`, the activity change, negative = inhibition was -28.3%. In the case of `Cc1cccc(CNc2ccnc(-c3ccccc3CN(C)C)n2)c1`, the activity change, negative = inhibition is reported as -18%.
